# S2 tox = Viability Counterscreen for Primary qHTS for Inhibitors of ATXN expression; Potency, µM (doses to about 56.7 µM), usual class: cytotoxic; S2 cells (HEK-293 line with an ATXN2-luciferase reporter) viability, CellTiter-Fluor protease fluorescence, 24 h; hit rate 0.49% among 400,000; note: nearly all actives have a fitted effect of over 40% in size
# HepG2 viability = qHTS for Inhibitors of TGF-b: Cytotox Counterscreen; HepG2 CAGA-GFP viability, ATP luminescence, 18 h; Potency, µM (highest dose often 46.1 µM), inactives show top-dose activity change, negative = cytotoxicity, actives largely listed as cytotoxic; hit rate 0.76% among 410,000
#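 HepG2 CAGA-GFP cells (1000/well, DMEM with 1% FBS) received compound, then TGF-beta at 500 pg/mL final, and were incubated 18 hours at 37 degrees C. Viability was read by CellTiter-Glo luminescence. Media-only wells were set as complete cell-killing and DMSO as no toxicity.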
# HT1080 IDH1KD tx = qHTS for induction of synthetic lethality in tumor cells producing 2HG: qHTS for the HT-1080-IDH1KD cell line. hit rate 2% among 360,000. Potency, µM (titrated, usually from 46.1 µM), for the others: at the top dose activity, negative = toxicity, actives largely listed as cytotoxic. AID 686971, 2013. HT-1080 IDH1 knockdown viability, ATP luminescence, 48 h;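 note: 0% = DMSO wells and -100% = cell-free medium wells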
#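 HT-1080-IDH1KD cells (IDH1 knocked down), 750/well in RPMI with 5% FBS, treated with compound 48 h at 37 degrees C. Viability by CellTiter-Glo luminescence, normalised to DMSO and no-cell wells; concentration-response curves classed.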
# ATXN2 expr inh = Primary qHTS for Inhibitors of ATXN expression; HEK-293 ATXN2-luciferase reporter, luminescence, 24 h; Potency, µM (top dose mostly 57 µM), inactives show at the top dose activity change, negative = inhibition, usual class: inhibitors; hit rate 0.72% among 360,000; note: % is set by controls: 0 for no effect and ±100 for the full control effect; nearly all actives have a fitted effect of over 55% in size
#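 ATXN2-luciferase reporter cells (luciferase flanked by upstream and downstream ATXN2 gene portions) were treated 24 h at 37 °C with compounds at up to 57 uM. SteadyGlo luminescence gave expression; GF-AFC fluorescence gave viability.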
# TGFb inhibitor = qHTS for Inhibitors of TGF-b. hit rate 1.2% among 410,000. HepG2 CAGA-GFP TGF-b/SMAD3 reporter, GFP fluorescence, 18 h; TGF-beta stimulated, 500 pg/mL final. Potency, µM (series often up to 46.1 µM), for the others: at the top dose activity, negative = inhibition, hits mostly inhibitors; note: % is set by controls: 0 for no effect and ±100 for the full control effect; nearly all actives have a fitted effect of over 65% in size
#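 Cell-based qHTS in HEPG2 carrying a CAGA-GFP Smad reporter; compounds added before 500 pg/mL final TGF-beta, 18 h incubation at 37 degrees C, GFP fluorescence quantified per cell by imaging cytometry.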
# HT1080NT lethal = qHTS for induction of synthetic lethality in tumor cells producing 2HG: qHTS for the HT-1080-NT fibrosarcoma cell line; hit rate 1.6% among 360,000; HT-1080-NT fibrosarcoma viability, CellTiter-Glo ATP luminescence, 48 h; Potency, µM (highest dose often 46.1 µM), inactives show at the highest dose activity, negative = less viability, actives largely listed as cytotoxic;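 note: NT is the 2HG producing partner of a matched IDH1 knockdown line; 0% = DMSO-treated cells and -100% = media-only wells without cells; nearly all actives have a fitted effect of over 55% in size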
#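 Fibrosarcoma NT cells, 750 per well in 5% FBS RPMI, were exposed to compound for 48 hours. Viability: CellTiter-Glo luminescence.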
# Numbers without * were called inactive; i = inactive; ? = inconclusive; nt = no result given; ! = not confirmed by another sample; [ ] = dose if it differs, or a comment. Most compounds without a hit are left out; they make up all but 3.8% or so of the library. Calls come from the whole dose curve; as a rule, active = well fitted curve in the direction sought with a large enough effect; inconclusive = small, poorly fitted or top-dose-only effect, or another doubt; inactive = no such curve, though single readings can be large; an effect the other way counts as inactive or inconclusive. Potency is the fitted concentration of half-maximal effect.
SMILES,S2 tox,HepG2 viability,HT1080 IDH1KD tx,ATXN2 expr inh,TGFb inhibitor,HT1080NT lethal
CSc1cc(C)c(OCC(=O)Nc2ccc(NC(C)=O)cc2)c(C)c1,i,0.2µM*,-17%,nt,-10%,-3%
CCc1ccc(CNC(=O)Cc2ccc(NC(=O)C3=C(C)OCCS3)cc2)cc1,i,-8%,1.3µM*,7%,?,0.82µM*
CCN(C(=O)Cn1nnc2sc3c(c2c1=O)CCC(C(C)(C)C)C3)c1cccc(C)c1 (stereo not drawn),?,-1%,nt,?,-2%,nt
O=C(Oc1c(CN2CCOCC2)cc(Cl)c2cccnc12)c1ccccc1Cl,?,3.5µM*,6.5µM*,?,?,?
Cc1ccc(S(=O)(=O)Nc2ccc(NC(=O)Nc3cccc(C(F)(F)F)c3)cc2)cc1,?,18µM*,?,?,16µM*,?
Cc1ccc(C)c(NS(=O)(=O)c2cc(C(=O)NCCSC3CCCCC3)ccc2C)c1,?,-29%,?,?,?,?
NC(=O)c1ccc2nc(-c3ccc(Oc4ccc(Cl)cc4)cc3)[nH]c2c1,nt,nt,nt,28%,nt,nt
COc1cc2[nH]c3c(=O)n4c(nc3c2cc1OC)SCCC4,i,-31%,7.3µM*,-17%,?,7.3µM*
CCS(=O)(=O)c1oc(-c2ccc(F)cc2)nc1S(=O)(=O)c1ccc(Br)cc1,nt,3.5µM*,nt,nt,2.8µM*,nt
CC(C)(C)n1ncc2c(=O)n(Cc3ccc(C#N)cc3)cnc21,nt,-29%,nt,nt,-14%,nt
COc1ccc(N2CCN(C(=O)c3cc(-c4ccc(C)c(F)c4)on3)CC2)cc1,i,-5%,nt,4%,1%,nt
COc1ccc(C(=O)Nc2ccccc2C(=O)N/N=C/c2ccco2)cc1,?,-67%,?,0%,-6%,9.2µM*
CC(=O)Nc1cc(-c2cccc(C(=O)NCCN(C)C)c2)cn2c(-c3cccc(C(F)(F)F)c3)cnc12,32µM*,13µM*,21µM*,-3%,?,18µM*
Cc1csc(-c2nnc(Nc3ccc(Oc4ncccc4-c4ccnc(N)n4)cc3)c3ccccc23)c1,nt,nt,nt,12µM*,nt,nt
COc1cccc(CNc2nc(NCc3ccccc3)nc3ccsc23)c1,i,-48%,?,?,?,21µM*
CCCCc1c(-c2ccccc2OC)ncn1Cc1cccc(-c2ccccc2)c1,?,nt,?,28µM*,nt,21µM*
C#CC(=O)N(c1cc(OC)ccc1OC)C(C(=O)NC1CCCC1)c1cccs1 (stereo not drawn),32µM*,-83%,0.73µM*,?,?,0.073µM*
CN(C)CCCN(C(=O)CCc1ccccc1)c1nc2ccc(Br)cc2s1,?,-102%,?,25µM*,16µM*,18µM*
CCN(C(=O)CSc1nc2ccccc2c2nc(CCn3c(C)nc4ccccc43)nn12)c1cccc(C)c1,i,-31%,nt,9%,-5%,nt
CC(=O)c1cccc(NC(=O)CSc2nc3ccccc3c(=O)n2CCCN2CCOCC2)c1,?,-19%,0%,nt,22%,-15%
O=C(NCCCN1CCOCC1)c1cnn(-c2ncc3c(n2)-c2ccccc2CC3)c1C1CC1,i,nt,nt,nt,nt,nt
COC(=O)[C@@H]1CCCN1C(=O)c1cc(NC(=O)c2ccccc2)cc2ncn(C3CCCC3)c12,i,nt,nt,nt,nt,nt
Cc1onc(-c2ccccc2)c1C(=O)Cl,i,nt,nt,0%,nt,nt
CCC(C(=O)O)C1CCC(C)C(C(C)C(O)C(C)C(=O)C(CC)C2OC3(C=CC(O)[C@@]4(CC[C@](C)(C5CC[C@@](O)(CC)C(C)O5)O4)O3)C(C)CC2C)O1 (stereo partly drawn),nt,nt,nt,7.7µM*,nt,nt
CCCCCCSc1cc(-c2nc3ccc(Cl)cn3c2NCCCC)ccc1OC,i,-1%,14%,6%,9%,4%
SMILES,S2 tox,HepG2 viability,HT1080 IDH1KD tx,ATXN2 expr inh,TGFb inhibitor,HT1080NT lethal
CCCOc1ccc(/C=N/NC(=S)Nc2ccccc2[N+](=O)[O-])c(O)c1,?,-19%,15µM*,?,?,9.2µM*
COc1ccc(C(CCN2CCCCC2)c2c(OC)cc(OC)c3c(-c4ccccc4)cc(=O)oc23)cc1 (stereo not drawn),22µM*,18µM*!,-14%,?,?,-28%
COc1ccc(-c2noc(CSc3nnc(C)n3-c3ccc(C)cc3)n2)cc1,nt,-28%,nt,nt,-9%,nt
C=C1C(=O)[C@]23C[C@H]1CC[C@H]2[C@]1(C)[C@@H](OC(C)=O)CC[C@@](C)(C(=O)OC)[C@H]1C[C@@H]3OC(C)=O,32µM*,5.6µM*,2.6µM*,?,?,3.7µM*
Cc1ccc2c(=O)cc(C(=O)Nc3ccc(S(=O)(=O)N4CCCCCC4)cc3)oc2c1C,i,-7%,nt,14%,?,nt
Cc1cnc2c3c(cc(Cl)c2c1)-c1ccccc1S(=O)(=O)N3,nt,-85%,nt,nt,4µM*,nt
O=C(C[n+]1ccc(Cl)c2ccc(Cl)cc21)c1ccc(F)cc1,nt,-7%,nt,nt,-10%,nt
CC(=O)NS(=O)(=O)c1ccc(NC(=O)C(Sc2ccccc2)c2ccccc2)cc1 (stereo not drawn),i,9%,5%,-16%,3%,10%
COc1cc(=O)n2c(c1C(=O)N(C)Cc1nonc1C)CCN(Cc1ccsc1)CC2,i,nt,nt,nt,nt,nt
CN(CC=CC#CC(C)(C)C)Cc1cccc2ccccc12,nt,nt,nt,-15%,nt,nt
CCCCCC(=O)NC(NC(=S)N1CCOCC1)C(Cl)(Cl)Cl (stereo not drawn),i,-31%,-12%,3%,?,-1%
COc1cc2c(cc1C(F)(F)F)N(C(=O)Nc1cc(F)cc(-c3cccnc3)c1)CC2,nt,nt,?,nt,nt,11µM*
O=C(CNc1ccc(F)cc1)N/N=C/c1c(O)ccc2ccccc12,?,-37%,10µM*,4.5µM*,?,?
Cc1ccc(NC(=O)Cn2nc(C)c3nn(-c4ccc(Cl)cc4)c(C)c3c2=O)cc1F,nt,-20%,nt,nt,-31%,nt
